Screens deposited in PubChem by National Center for Advancing Translational Sciences (NCATS).
JMJD2A Tudor – qHTS Assay for Inhibitors of JMJD2A-Tudor Domain; Lysine-specific demethylase 4A (Homo sapiens), O75164; AlphaScreen JMJD2A-Tudor / H3K4me3 peptide binding; Potency, µM (highest dose often 114 µM), for inactives: top-dose activity change, negative = inhibition, hits mostly inhibitors; 4.4% of 390,000 active; further: on the % scale 0 is the no-effect control and ±100 the full control effect; nearly all actives have a fitted effect of over 50% in size
HP1b chromo inh – HTS for Inhibitors of HP1-beta Chromodomain Interactions with Methylated Histone Tails; AID 540317, 2011; Potency, µM (series often up to 114 µM), for inactives: top-dose activity change, negative = inhibition, actives largely listed as inhibitors; 0.56% of 390,000 active; AlphaScreen HP1-beta / biotin-H3K9me3 peptide binding; Chromobox protein homolog 1 (Homo sapiens), P83916; further: nearly all actives have a fitted effect of over 70% in size
Target sequence (P83916 whole entry, looked up): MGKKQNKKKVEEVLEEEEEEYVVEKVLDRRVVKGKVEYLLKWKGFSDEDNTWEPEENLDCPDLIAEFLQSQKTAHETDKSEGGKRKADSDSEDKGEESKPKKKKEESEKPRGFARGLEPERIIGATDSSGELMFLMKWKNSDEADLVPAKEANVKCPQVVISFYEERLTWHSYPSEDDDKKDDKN
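HP1-beta protein (50 nM final) preincubated 30 min at room temperature with biotinylated H3(1-18)K9me3 peptide (50 nM) in PBS pH 7.4, 0.01% Tween-20, then compound added for 30 min. AlphaScreen streptavidin donor/nickel chelate acceptor beads (10 ug/mL final), 30 min dark, luminescence read.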
G9a inh – qHTS Assay for Inhibitors of Histone Lysine Methyltransferase G9a; Histone-lysine N-methyltransferase EHMT2 (Homo sapiens), Q96KQ7; G9a H3K9 monomethylation, AlphaScreen, 2 h; Potency, µM (series often up to 102 µM), for inactives: at the top dose activity, negative = inhibition, most hits filed as inhibitors; 8.8% of 350,000 active; further: on the % scale 0 is the no-effect control and ±100 the full control effect; nearly all actives have a fitted effect of over 75% in size
Target sequence (Q96KQ7 913-1193 limits assumed): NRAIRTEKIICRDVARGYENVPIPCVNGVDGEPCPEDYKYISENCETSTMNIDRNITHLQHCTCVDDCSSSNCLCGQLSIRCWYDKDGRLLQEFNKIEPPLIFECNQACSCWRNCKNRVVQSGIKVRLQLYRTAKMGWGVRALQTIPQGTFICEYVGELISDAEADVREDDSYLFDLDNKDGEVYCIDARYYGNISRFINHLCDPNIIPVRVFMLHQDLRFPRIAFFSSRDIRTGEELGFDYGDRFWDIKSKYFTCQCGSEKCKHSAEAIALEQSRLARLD
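G9a (20 nM) preincubated 15 min RT with compounds, then 500 nM biotinylated H3K9 peptide and 20 uM SAM added; 2 h RT reaction. Monomethyl-H3K9 product detected by AlphaScreen with anti-H3K9me1 antibody, streptavidin donor and anti-rabbit IgG acceptor beads.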
Sfp inh – qHTS Assay for Inhibitors of Bacillus subtilis Sfp phosphopantetheinyl transferase (PPTase); 4'-phosphopantetheinyl transferase ffp (Bacillus subtilis), Q9F4F7; Biochemical Sfp PPTase activity, qHTS; Potency, µM, for inactives: largest response in the series, negative = inhibition, hits mostly inhibitors; 3.5% of 310,000 active; AID 1490, 2009;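 further: the enzyme is Sfp with the accession as filed and its product quenches rhodamine fluorescence; 0% = enzyme reaction without inhibitor and -100% = no enzyme wells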
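After 15 min at room temperature with compound, 15 nM Sfp received 5 uM rhodamine-CoA plus 12.5 uM BHQ-2-ybbR (50 mM Hepes pH 7.6, 10 mM MgCl2). Rate came from the fluorescence difference over 30 min, ex 525/em 598 nm.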
BAZ2B block – qHTS Assay for Inhibitors of BAZ2B | Potency, µM (top dose mostly 114 µM), for inactives: at the top dose activity change, negative = inhibition, most hits filed as inhibitors | Bromodomain adjacent to zinc finger domain protein 2B (Homo sapiens), Q9UIF8 | AlphaScreen BAZ2B-H3K14Ac peptide displacement | 4.4% of 360,000 active; further: on the % scale 0 is the no-effect control and ±100 the full control effect; nearly all actives have a fitted effect of over 60% in size
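BAZ2B 50 nM plus b-H3(5-23)K14Ac 50 nM, PBS pH 7.4/0.01% Tween-20, 30 min RT; compound added (max 110 uM), 30 min RT; streptavidin donor/Ni-chelate acceptor beads 10 ug/mL final, 20 min dark; AlphaScreen read.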
* = called active by the depositor; u = inconclusive; x = not tested or not shown; [ ] = remark or other dose. Rows were chosen to be rich in hits. Some 12% of all compounds tested hit in one or more screens of this group. The call rests on the fitted dose curve; in most records, active means well fitted curve in the direction sought with a large enough effect; inconclusive means small, poorly fitted or top-dose-only effect, or another doubt; inactive means no such curve, though single readings can be large; an effect the other way counts as inactive or inconclusive. Potency means the concentration at half of the fitted maximal effect.

SMILES	JMJD2A Tudor	HP1b chromo inh	G9a inh	Sfp inh	BAZ2B block
CCNc1ccc(S(=O)(=O)N(C)C)cc1NCC(=O)Nc1ccc(Br)cc1F	u	-28%	14µM*	0%	u
Cc1c2c(nc3ccccc13)OCC2	-17%	8%	79µM*	-24%	24%
COC(=O)c1sccc1NC(=O)c1cc(-c2ccc(C)cc2)nc2ccccc12	3%	34%	x	5%	4%
COc1ccc(Br)cc1CNC(=O)Nc1cccs1	-19%	4%	u	50µM*	0%
COc1ccc(-c2nc3ccccc3c(=O)n2Cc2ccco2)cc1COc1ccc(NC(C)=O)cc1	-21%	x	x	x	x
COc1ccc(NC(=O)CSc2oc(-c3ccco3)nc2S(=O)(=O)c2ccc(C)cc2)c(OC)c1	-20%	19%	-22%[59 µM]	x	-13%
CCC/C=C1/CCCOC(C(=O)NCc2ccc(C)o2)(C(F)(F)F)C1 (centres undefined)	-10%	24%	x	56µM*	x
OCC[C@H]1C[C@@H](O)[C@H](O)[C@]2(CCCO2)O1	-19%	20%	x	x	x
COc1ccc(S(=O)(=O)NCC(c2ccc(N(C)C)cc2)N2CCc3ccccc32)cc1F (centres undefined)	20µM*	u	-23%[12.7 µM]	x	11µM*
COc1ccc(C2/C(=C(/O)c3ccc4c(c3)CC(C)O4)C(=O)C(=O)N2CCCN2CCOCC2)cc1 (centres undefined)	u	13%	45µM*	4%	-27%
C[C@@H]1CCC[C@@]2(O[C@H](CCO)C[C@@H](O)[C@@H]2O)O1	-3%	43%	-7%	1%	-1%
O=C(CN(C(=O)CCC(=O)Nc1ccccn1)c1cccc(F)c1)NCc1ccc2c(c1)OCO2	-12%	36%	-10%	16%	0%
CCC(=O)c1ccc2c(c1)N(CCCN1CCN(CCO)CC1)c1ccccc1S2	x	x	u	79µM*	x
FC(F)(F)c1cnc(/C=C/Nc2ccccc2Cl)c(Cl)c1	-12%	25%	107%[59 µM]	1%	-27%
CCOC(=O)C1(C)Oc2ccccc2C(C(=O)OC)=C1C(=O)OC (centres undefined)	3%	63%	28µM*	-17%	x
COC(=O)CCCN1C(=O)c2cccc3cccc(c23)C1=O	-9%	47%	49%	2%	45µM*
Cc1c(Cl)cccc1NC(=O)Nc1nnc(N2CCCCCC2)s1	-14%	18%	-5%[59 µM]	x	3%
O=C(C1CCN(S(=O)(=O)c2cccc3cccnc23)CC1)N1CCN(C2CCCCC2)CC1	-27%	38%	35µM*	5%	-3%
Cc1cc(-n2c(C)cc(C(=O)COc3ccc4ccc(=O)oc4c3)c2C)no1	-19%	7%	57%[12.7 µM]	-15%	-30%
O=C(N/N=C/c1sc(N2CCOCC2)nc1-c1ccccc1)c1ccc(O)cc1	-25%	9%	x	10%	u
CCCN1CCC(NC(=O)CC2C(=O)NCCN2Cc2cccc(OC)c2)CC1 (centres undefined)	-15%	26%	19%	13%	10%
CCOc1ccccc1NC(=O)C1CCCN(S(=O)(=O)c2ccc3c(c2)CCCN3C(C)=O)C1 (centres undefined)	-20%	23%[57 µM]	-6%[59 µM]	x	-12%
